# Reference: PubChem BioAssay (NCI)
# The panel holds about 83,000 compounds, 20% with a hit somewhere; the sample as a whole holds those more often.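 Each cell line was grown in a 96-well plate and treated with one concentration of compound for 48 hours. Values below 10 were considered active.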 Activity calls are given as the source filed them.
# System: MDA-MB-468 breast
# Assay: NCI-60 one-dose screen, 48 h (100 = growth as untreated, 0 = no growth, -100 = all killed)
# Conditions: 10 µM unless noted
row,SMILES,growth
1,N#Cc1c(-c2cccs2)cc(-c2cnccn2)nc1SCC(=O)N/N=C/c1ccncc1,103% (inactive)
2,CCOC(=O)c1sc(-c2ccc(OS(=O)(=O)C[C@]34CCC(CC3=O)C4(C)C)c(C=O)c2)nc1C,3.2% (active)
3,O=C(O)c1cn(C2CC2)c2cc(N3CCN(Cc4ccc5ccccc5c4O)CC3)c(F)cc2c1=O,39.2% (inactive)
4,CS(=O)(=O)c1ccc2c(c1)c1c(n2S(=O)(=O)c2ccc(Cl)cc2)CCCC1,42.3% (inactive)
5,COc1cc(Cl)cc(-c2nn(C(=O)NS(=O)(=O)c3ccccc3)cc2-c2ccncc2)c1,89% (inactive)
6,CCOc1cc2ncc(C#N)c(Nc3ccc(OCc4cccc(F)c4)c(Cl)c3)c2cc1NC(=O)CC1CCSS1 (stereo not given),-5.09% (active)
7,COC(=O)CSc1ccc(Cl)cc1,126% (inactive)
8,O=C(CN1N=C(c2ccc(F)cc2)CCC1=O)Nc1nc2ccccc2s1,97.7% (inactive)
9,O=C(O)c1ccc(P(=O)(O)O)c([N+](=O)[O-])c1,98.4% (inactive)
10,S=C(N/N=C/c1ccccn1)Nc1ccccn1,-1.71% (active)
11,CCC1C(=O)COC1=O (stereo not given),103% (inactive)
12,Cc1cc(C)c([I+]c2c(C)cc(C)cc2C)c(C)c1,-41.9% (active)
13,CCCCCCN(CCCCCC)CC(O)c1cccc2ccc(Cl)cc12 (stereo not given),87.6% (inactive)
14,COc1ccc(C(C#N)=C2C=CC(=NO)C=C2)cc1,-7.26% (active)
15,COc1ccc(C2=NN(C(C)=O)C(c3cc(OC)c(OC)c(OC)c3)C2)cc1 (stereo not given),108% (inactive)
16,CN1CCc2cccc3c2C1Cc1ccc(O)c(O)c1-3 (stereo not given),0.652% (active)
17,COc1cc(-c2n/c(=C\c3c(O)[nH]c4ccc(Cl)cc34)cc3c2=Nc2ccccc2-3)ccc1F,-7.14% (active)
18,Cc1ccc(-c2nc3nc(-c4ccccc4)nc(N4CCCNCC4)c3o2)cc1,-67.5% (active)
19,O=C1C2=C(C(=O)c3c(O)ccc(O)c31)N(c1ccc(N3CCOCC3)nc1)Cc1ccccc1O2,-60.8% (active)
20,CC[C@]1(O)CC2CN(CCc3c([nH]c4ccccc34)[C@@](C(=O)OC)(c3cc4c(cc3OC)N(C=O)[C@H]3[C@@](O)(C(=O)OC)[C@H](OC(C)=O)[C@]5(CC)C=CCN6CC[C@]43[C@@H]65)C2)C1 (stereo not given in full),10.4% (inactive)

row,SMILES,growth
1,CC(=O)N(C)N=Nc1ccc(C)cc1,104% (inactive)
2,Cc1cc2c(C(C)C)c(O)c(O)c(C=NCCCCCCC(=O)O)c2c(O)c1-c1c(C)cc2c(C(C)C)c(O)c(O)c(C=NCCCCCCC(=O)O)c2c1O,30.4% (inactive)
3,c1ccc2c(-c3nc(-c4c[nH]c5ccncc45)cs3)c[nH]c2c1,-9.84% (active)
4,CC1=C(C)C(=O)C(Nc2cccc(C(F)(F)F)c2)=C(Cl)C1=O,-65.6% (active)
5,COc1ccc(OC)c(/C=C2\COc3ccc(O)c(O)c3C2=O)c1,16.6% (inactive)
6,N[C@@H]1CCN(C(=O)c2cc3cc(Cl)c(F)c(F)c3[nH]2)C1,81.6% (inactive)
7,N=C(N)c1ccc(-c2ccc(/C=C/c3ccccc3)s2)cc1,-67.3% (active)
8,CC(C)(C)OC(=O)N1CCN(c2ccc(N)cc2)C(=O)C1,111% (inactive)
9,C[C@@H](Oc1cc(-c2cnn(C3CC4(CNC4)C3)c2)cnc1N)c1c(Cl)ccc(F)c1Cl,20.5% (inactive)
10,COc1cc2c3c(n(C4CCN(C)CC4)c(=O)c2cc1OC)-c1cc2c(cc1C3=O)OCO2,31.6% (inactive)
11,O=C1C=CC(=O)N1c1ccc(O)cc1,88.9% (inactive)
12,NS(=O)(=O)c1cc(Br)c2c(c1)S(=O)(=O)NCN2,126% (inactive)
13,COc1ccccc1-n1cc(C#N)c(N)c1C(=O)c1ccc(Br)cc1,31.3% (inactive)
14,COc1ccc(C2=NN(C(C)=O)C(c3cccc(Nc4ccnc5cc(Cl)ccc45)c3)C2)cc1 (stereo not given),38.9% (inactive)
15,CC(C)=NNc1ccccn1,12.9% (inactive)
16,COc1cccc2c1O/C(=C\c1ccc([N+](=O)[O-])s1)C2=O,14.5% (inactive)
17,CC(=O)Oc1ccc(Cl)cc1CN(C(C)=O)C1CCCCC1,101% (inactive)
18,Cc1c(O)nc(N)[nH]c1=O,105% (inactive)
19,CCNC(=O)Oc1ccc(/C(=C(/C)c2ccccc2)c2ccc(OCCN3CCCCCC3)cc2)cc1,-16.9% (active)
20,CS(=O)(=O)c1ccc(-n2cc(/C=C/C(=O)c3ccc(NC(=O)CO[N+](=O)[O-])cc3)c(-c3ccc(Cl)cc3)n2)cc1,94.1% (inactive)
